PubChem BioAssay AID1159580 (chemical genetic matrix, 2015)
Among all 5,500 compounds or so, about 2,000 (36%) were called active. Another 18% or so got no clear call; they are omitted. No stated cut-off is given here; in the data, active means normalized growth mostly below about 0.91 (no sharp cut-off); inconclusive means no clear call, values can overlap the other calls; inactive means mostly above about 0.92. The list shows a part of the results.

Experiment: chemical genetic growth profiling, strain panel (AID 1159580);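 further: tested at 20 µM; growth read once vehicle control cultures reached saturation at 30 °C; 1 = growth at the plate median or of vehicle wells; lower values mean less growth of the strain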
Details: growth OD

Measured: normalized growth

c1ccc2c(c1)CCCC2C1=NCCN1 (stereo not given)
inactive: S. cerevisiae deletion strains, locus YKL009W, strain mrt4, hits give low values 0.995 | S. cerevisiae deletion strains, locus YKL068W, hits give low values 1 | S. cerevisiae deletion strains, locus YKL085W, strain MDH1 (second series), hits give low values 1.01 | S. cerevisiae deletion strains, locus YKL085W, strain MDH1, hits give low values 1.01 | S. cerevisiae deletion strains, locus YKL160W, strain elf1, hits give low values 1.03 | S. cerevisiae deletion strains, locus YKL190W, strain CNB1, hits give low values 1.01 | S. cerevisiae deletion strains, locus YKR001C, strain vps1, hits give low values 0.986 | S. cerevisiae deletion strains, locus YKR026C, strain gcn3, hits give low values 1.02 | S. cerevisiae deletion strains, locus YKR091W, strain srl3, hits give low values 1.03 | S. cerevisiae deletion strains, locus YLL001W, strain dnm1, hits give low values 1.03 | S. cerevisiae deletion strains, locus YLL026W, hits give low values 1.03 | S. cerevisiae deletion strains, locus YLL041C, strain sdh2, hits give low values 1.04 | S. cerevisiae deletion strains, locus YLR027C, strain aat2, hits give low values 1.02 | S. cerevisiae deletion strains, locus YLR039C, strain RIC1, hits give low values 1.03 | S. cerevisiae deletion strains, locus YLR058C, strain SHM2, hits give low values 1.01 | S. cerevisiae deletion strains, locus YLR102C, strain apc9, hits give low values 1 | S. cerevisiae deletion strains, locus YLR113W, strain HOG1, hits give low values 0.982 | S. cerevisiae deletion strains, locus YLR221C, strain rsa3, hits give low values 1.04 | S. cerevisiae deletion strains, locus YLR258W, strain gsy2, hits give low values 1.02 | S. cerevisiae deletion strains, locus YLR262C, strain YPT6 (second series), hits give low values 1.04 | S. cerevisiae deletion strains, locus YLR262C, strain YPT6, hits give low values 1.04 | S. cerevisiae deletion strains, locus YLR268W, strain sec22, hits give low values 1.03 | S. cerevisiae deletion strains, locus YLR320W, strain mms22, hits give low values 1.03 | S. cerevisiae deletion strains, locus YLR330W, strain CHS5, hits give low values 1.01 | S. cerevisiae deletion strains, locus YLR342W, strain FKS1 (second series), hits give low values 1.03 | S. cerevisiae deletion strains, locus YLR342W, strain FKS1, hits give low values 1.02 | S. cerevisiae deletion strains, locus YLR357W, strain rsc2, hits give low values 1.04 | S. cerevisiae deletion strains, locus YLR370C, strain arc18, hits give low values 1.02 | S. cerevisiae deletion strains, locus YLR371W, strain rom2, hits give low values 1.01 | S. cerevisiae deletion strains, locus YLR384C, strain iki3, hits give low values 1.03 | S. cerevisiae deletion strains, locus YLR418C, strain cdc73, hits give low values 0.98 | S. cerevisiae deletion strains, locus YML016C, strain PPZ1, hits give low values 1.01 | S. cerevisiae deletion strains, locus YML032C, strain rad52, hits give low values 1 | S. cerevisiae deletion strains, locus YML120C, strain ndi1, hits give low values 1.01 | S. cerevisiae deletion strains, locus YML124C, strain tub3, hits give low values 0.986 | S. cerevisiae deletion strains, locus YMR058W, strain fet3, hits give low values 1.02 | S. cerevisiae deletion strains, locus YMR078C, strain ctf18, hits give low values 0.997 | S. cerevisiae deletion strains, locus YMR125W, strain sto1, hits give low values 1.03 | S. cerevisiae deletion strains, locus YMR129W, hits give low values 1.02 | S. cerevisiae deletion strains, locus YMR205C, strain PFK2, hits give low values 1.05 | S. cerevisiae deletion strains, locus YMR223W, strain ubp8, hits give low values 0.985 | S. cerevisiae deletion strains, locus YMR231W, strain pep5, hits give low values 1.02 | S. cerevisiae deletion strains, locus YMR263W, strain SAP30, hits give low values 1.01 | S. cerevisiae deletion strains, locus YMR307W, strain GAS1, hits give low values 1 | S. cerevisiae deletion strains, locus YNL067W, strain RPL9B, hits give low values 1 | S. cerevisiae deletion strains, locus YNL071W, strain lat1, hits give low values 1.03 | S. cerevisiae deletion strains, locus YNL128W, strain TEP1, hits give low values 1.02 | S. cerevisiae deletion strains, locus YNL153C, strain GIM3, hits give low values 1.06 | S. cerevisiae deletion strains, locus YNL175C, strain NOP13, hits give low values 0.995 | S. cerevisiae deletion strains, locus YNL183C, strain NPR1, hits give low values 0.953 | S. cerevisiae deletion strains, locus YNL197C, strain WHI3, hits give low values 1 | S. cerevisiae deletion strains, locus YNL209W, strain ssb2, hits give low values 1.02 | S. cerevisiae deletion strains, locus YNL224C, strain SQS1, hits give low values 1 | S. cerevisiae deletion strains, locus YNL233W, strain BNI4, hits give low values 1.01 | S. cerevisiae deletion strains, locus YNL248C, strain rpa49, hits give low values 1.02 | S. cerevisiae deletion strains, locus YNL250W, strain rad50, hits give low values 0.998 | S. cerevisiae deletion strains, locus YNL271C, strain bni1, hits give low values 0.998 | S. cerevisiae deletion strains, locus YNL298W, strain CLA4, hits give low values 1.02 | S. cerevisiae deletion strains, locus YNL307C, strain MCK1, hits give low values 0.995 | S. cerevisiae deletion strains, locus YNL322C, strain KRE1 (second series), hits give low values 1.03 | S. cerevisiae deletion strains, locus YNL322C, strain KRE1, hits give low values 1.01 | S. cerevisiae deletion strains, locus YNR049C, strain mso1, hits give low values 1.02 | S. cerevisiae deletion strains, locus YNR052C, strain pop2, hits give low values 1.01 | S. cerevisiae deletion strains, locus YOL006C, strain TOP1, hits give low values 0.988 | S. cerevisiae deletion strains, locus YOL012C, strain htz1 0.923 | S. cerevisiae deletion strains, locus YOL147C, strain pex11, hits give low values 0.989 | S. cerevisiae deletion strains, locus YOR001W, strain rrp6, hits give low values 1.02 | S. cerevisiae deletion strains, locus YOR061W, strain CKA2, hits give low values 1.01 | S. cerevisiae deletion strains, locus YOR069W, strain VPS5, hits give low values 1.01 | S. cerevisiae deletion strains, locus YOR070C, strain gyp1, hits give low values 1.02 | S. cerevisiae deletion strains, locus YOR080W, strain dia2, hits give low values 1.04 | S. cerevisiae deletion strains, locus YOR083W, strain WHI5 (second series), hits give low values 1.02 | S. cerevisiae deletion strains, locus YOR083W, strain WHI5, hits give low values 1.03 | S. cerevisiae deletion strains, locus YOR106W, strain vam3, hits give low values 1.03 | S. cerevisiae deletion strains, locus YOR136W, strain idh2, hits give low values 0.994 | S. cerevisiae deletion strains, locus YOR144C, strain elg1, hits give low values 0.993 | S. cerevisiae deletion strains, locus YOR184W, strain ser1, hits give low values 0.99 | S. cerevisiae deletion strains, locus YOR231W, strain MKK1, hits give low values 0.978 | S. cerevisiae deletion strains, locus YOR265W, strain rbl2, hits give low values 1.02 | S. cerevisiae deletion strains, locus YOR270C, strain vph1, hits give low values 1.07 | S. cerevisiae deletion strains, locus YOR290C, strain snf2, hits give low values 1.04 | S. cerevisiae deletion strains, locus YOR316C, strain cot1, hits give low values 1 | S. cerevisiae deletion strains, locus YPL051W, strain arl3, hits give low values 1.03 | S. cerevisiae deletion strains, locus YPL055C, strain LGE1, hits give low values 0.995 | S. cerevisiae deletion strains, locus YPL078C, strain atp4, hits give low values 1.01 | S. cerevisiae deletion strains, locus YPL106C, strain sse1, hits give low values 1.06 | S. cerevisiae deletion strains, locus YPL240C, strain hsp82, hits give low values 1.01 | S. cerevisiae deletion strains, locus YPL241C, strain CIN2, hits give low values 1.01 | S. cerevisiae deletion strains, locus YPL256C, strain CLN2, hits give low values 0.959 | S. cerevisiae deletion strains, locus YPR119W, strain clb2, hits give low values 1.01 | S. cerevisiae deletion strains, locus YPR141C, strain kar3, hits give low values 0.981 | S. cerevisiae deletion strains, locus YPR163C, strain tif3, hits give low values 1 | S. cerevisiae deletion strains, locus YPR167C, strain met16, hits give low values 1 | S. cerevisiae deletion strains, strain wtn01, hits give low values 0.996 | S. cerevisiae strains, strain wild type, hits give low values 1.02
